Structures are written as SMILES. Compounds without any hit were thinned out: in the full panel of roughly 83,000, 20% have a hit.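 Plates (96-well) were seeded with cells, treated with compound at one concentration, and incubated for 48 hours before percent growth was determined.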 A number with no mark means an inactive call. Activity calls are given as the source filed them. The calls were made as follows: active = growth percent below 10; inactive = the rest.

The record followed here is PubChem BioAssay (NCI).

What all share (assay): NCI-60 one-dose screen, 48 h (100 = growth as untreated, 0 = no growth, -100 = all killed)
One experiment concerns SR leukemia. The note with it: 10 µM unless noted.
For a further experiment, the system named is RPMI-8226 leukemia. To be noted: 10 µM.
The subject of another experiment is OVCAR-8 ovarian. The note with it: 10 µM unless noted.
In the next experiment the test system is OVCAR-5 ovarian. To be noted: 10 µM unless noted.
Another experiment has as its system OVCAR-4 ovarian. To be noted: 10 µM unless noted.
In another experiment the test system is SK-OV-3 ovarian. To be noted: 10 µM.
A further experiment has as its system IGROV1 ovarian. The note with it: 10 µM unless noted.
For a further experiment, the system named is OVCAR-3 ovarian. The note with it: 10 µM unless noted.
For a further experiment, the system named is HS 578T breast. To be noted: 10 µM unless noted.
A further experiment has as its system NCI/ADR-RES ovarian. The note with it: 10 µM unless noted.
A further experiment deals with T-47D breast. The note with it: 10 µM.
The next experiment relates to BT-549 breast. The note with it: 10 µM unless noted.
Another experiment deals with MDA-MB-435 melanoma. To be noted: 10 µM unless noted.
The next experiment concerns SW-620 colon. The note with it: 10 µM unless noted.
A further experiment has as its system MCF7 breast. To be noted: 10 µM unless noted.
Another experiment has as its system HCT-116 colon. The note with it: 10 µM unless noted.
Another experiment has as its system HCC-2998 colon. The note with it: 10 µM unless noted.
The subject of another experiment is KM12 colon. To be noted: 10 µM unless noted.

On to `OC[C@@H](O)[C@@H](O)CO`, for which the growth with SR leukemia is 81.7%; in the experiment on RPMI-8226 leukemia, 118%; in the experiment on OVCAR-8 ovarian it was 105%; in the experiment with OVCAR-5 ovarian, 102%; in the experiment with OVCAR-4 ovarian it was 101%; in the experiment on SK-OV-3 ovarian it was 116%. For the same molecule, the growth with IGROV1 ovarian is 109%; with OVCAR-3 ovarian it was 106%; with HS 578T breast it was 104%; in the experiment on NCI/ADR-RES ovarian it was 99.6%; in the experiment on T-47D breast, 103%; in the experiment on BT-549 breast it was 101%. For the same molecule, the growth was 100% in the experiment on MDA-MB-435 melanoma; 98.4% in the experiment on SW-620 colon; 99.9% in the experiment with MCF7 breast; 102% in the experiment with HCT-116 colon; 102% with HCC-2998 colon; 105% with KM12 colon.

As to `COc1ccccc1CNCCCCCCCCCCCCN1C(=O)c2ccc3c4c(ccc(c24)C1=O)C(=O)N(CCCCCCCCCCCCNCc1ccccc1OC)C3=O`, the growth is 7.77% (active) with SR leukemia; 2.41% (active) in the experiment on RPMI-8226 leukemia; -60.9% (active) in the experiment on OVCAR-8 ovarian; 100% in the experiment on OVCAR-5 ovarian; 92.3% with OVCAR-4 ovarian; 117% in the experiment on SK-OV-3 ovarian. In addition, the growth in the experiment with IGROV1 ovarian is 83%; in the experiment on OVCAR-3 ovarian it was 44.5%; with HS 578T breast, -9.15% (active); with NCI/ADR-RES ovarian it was 85%; with T-47D breast, 119%; in the experiment on BT-549 breast, 70.5%. The growth in the experiment on MDA-MB-435 melanoma was 58%; in the experiment with SW-620 colon, 74.1%; with MCF7 breast, 26.7%; in the experiment with HCT-116 colon, -43% (active); in the experiment on HCC-2998 colon it was 80.9%; in the experiment with KM12 colon, 46.6%.

`CC(C)(C)[Si](C)(C)OC1[C@@H](COC(=O)NC(=O)CCl)O[C@@H](n2cnc3c(N)ncnc32)[C@H]1O[Si](C)(C)C(C)(C)C` (some centres undefined): the growth with SR leukemia is -57.5% (active); in the experiment with RPMI-8226 leukemia, -29.5% (active); in the experiment with OVCAR-8 ovarian, -7.49% (active); in the experiment on OVCAR-5 ovarian, 77.4%; in the experiment with OVCAR-4 ovarian, 36.9%; in the experiment on SK-OV-3 ovarian it was 87.8%. Besides, the growth was -68.3% (active) with IGROV1 ovarian; 0.626% (active) in the experiment with OVCAR-3 ovarian; 74.5% in the experiment with HS 578T breast; 46.6% in the experiment on NCI/ADR-RES ovarian; 76.3% with T-47D breast; -17.9% (active) in the experiment on BT-549 breast. For the same molecule, the growth with MDA-MB-435 melanoma was -28.2% (active); in the experiment with SW-620 colon, -21.8% (active); with MCF7 breast, 10.6%; with HCT-116 colon, 11.2%; in the experiment on HCC-2998 colon, 56%; with KM12 colon, 19.9%.

`Cc1cc(=O)c2c(C)ccc(C)c2[nH]1`: the growth in the experiment on SR leukemia is 110%; with RPMI-8226 leukemia, 105%; in the experiment on OVCAR-8 ovarian, 94.5%; with OVCAR-5 ovarian it was 97.3%; in the experiment on OVCAR-4 ovarian, 106%; in the experiment with SK-OV-3 ovarian, 107%. The growth in the experiment with IGROV1 ovarian is 103%; in the experiment on OVCAR-3 ovarian it was 169%; in the experiment with HS 578T breast it was 108%; in the experiment with NCI/ADR-RES ovarian, 100%; in the experiment with T-47D breast it was 96.1%; in the experiment with BT-549 breast it was 123%. Besides, the growth with MDA-MB-435 melanoma is 104%; in the experiment with SW-620 colon it was 104%; in the experiment with MCF7 breast it was 93.5%; in the experiment with HCT-116 colon, 96.3%; with HCC-2998 colon it was 91.2%; in the experiment with KM12 colon, 130%.

Take `O=c1[nH]c(-c2ccncc2)nc2sc3c(c12)CCCCCC3`: the growth was 40% in the experiment on SR leukemia; 91% in the experiment on RPMI-8226 leukemia; 69.2% with OVCAR-8 ovarian; 80% with OVCAR-5 ovarian; 1.18% (active) in the experiment on OVCAR-4 ovarian; 31.5% in the experiment on SK-OV-3 ovarian. For the same molecule, the growth is 69.5% in the experiment with IGROV1 ovarian; 74.1% in the experiment on OVCAR-3 ovarian; 85.9% in the experiment on HS 578T breast; 55% in the experiment on NCI/ADR-RES ovarian; 24.6% in the experiment with T-47D breast; 98.9% in the experiment with BT-549 breast. Also, the growth was 77.7% with MDA-MB-435 melanoma; 72.2% in the experiment on SW-620 colon; 77.4% with MCF7 breast; 46.6% in the experiment on HCT-116 colon; 101% in the experiment on HCC-2998 colon; 84.4% in the experiment with KM12 colon.

Regarding `CN1CCN(c2nc(-c3ccncc3)nc3sc4c(c23)CCCCCC4)CC1`, the growth is 32.5% in the experiment with SR leukemia; 69% in the experiment with RPMI-8226 leukemia; 82.9% in the experiment with OVCAR-8 ovarian; 81.3% in the experiment on OVCAR-5 ovarian; 71.7% with OVCAR-4 ovarian; 72.9% in the experiment on SK-OV-3 ovarian. In addition, the growth in the experiment on IGROV1 ovarian is 76.2%; in the experiment with OVCAR-3 ovarian, 93.5%; with HS 578T breast it was 5.17% (active); in the experiment on NCI/ADR-RES ovarian, 64.9%; in the experiment on T-47D breast, 90.9%; with BT-549 breast it was 44.3%. In addition, the growth is 77.7% in the experiment with MDA-MB-435 melanoma; 77.1% with SW-620 colon; 60.6% in the experiment on MCF7 breast; 56.5% with HCT-116 colon; 37.4% with HCC-2998 colon; 90.9% with KM12 colon.

For the molecule `Brc1ccccc1Nc1ccc2nnc(-c3ccncc3)n2n1`, the growth in the experiment on SR leukemia is 61.7%; in the experiment on RPMI-8226 leukemia it was 91.1%; in the experiment on OVCAR-8 ovarian it was 100%; in the experiment on OVCAR-5 ovarian, 101%; in the experiment with OVCAR-4 ovarian, 104%; in the experiment on SK-OV-3 ovarian, 102%. For the same molecule, the growth in the experiment on IGROV1 ovarian was 93.6%; with OVCAR-3 ovarian, 103%; in the experiment on HS 578T breast it was 109%; with NCI/ADR-RES ovarian it was 99.8%; in the experiment on T-47D breast, 80.6%; in the experiment with BT-549 breast it was 107%. The growth is 105% with MDA-MB-435 melanoma; 102% with SW-620 colon; 84.9% in the experiment with MCF7 breast; 94.9% in the experiment with HCT-116 colon; 113% in the experiment with HCC-2998 colon; 94.1% with KM12 colon.

In the case of `N#Cc1ccc(C(F)(F)F)nc1N1CCC(C(=O)Nc2ccc(Cl)cc2)CC1`, the growth in the experiment on SR leukemia is 48.3%; in the experiment on RPMI-8226 leukemia, 74.1%; in the experiment on OVCAR-8 ovarian, 75.8%; with OVCAR-5 ovarian, 76.9%; with OVCAR-4 ovarian, 69.1%; in the experiment with SK-OV-3 ovarian it was 82.5%. In addition, the growth with IGROV1 ovarian was 102%; in the experiment with OVCAR-3 ovarian it was 99.4%; with HS 578T breast, 105%; with NCI/ADR-RES ovarian, 72.1%; with T-47D breast, 64.7%; in the experiment on BT-549 breast it was 70.8%. Further, the growth is 67.5% in the experiment with MDA-MB-435 melanoma; 75.4% in the experiment with SW-620 colon; 60% in the experiment with MCF7 breast; 41.3% in the experiment with HCT-116 colon; 68.7% in the experiment on HCC-2998 colon; 91% in the experiment on KM12 colon.
